Screening data as filed in PubChem BioAssay.
Only some compounds are listed: those with a hit (about 2.3% of all), similar ones and a draw of the others.
TDP-43 yeast inh: TDP-43 toxicity inhibition in yeast; Potency, µM (top dose mostly 46.1 µM), for the others: at the top dose growth rescue (activation), hits mostly activators; TDP-43 expressing yeast growth rescue, BacTiter-Glo, 24 h; AID 652104; actives 1.8% (n = 410,000); also: potency is read from the fitted curve at half-maximal effect; % of control where 0% means no effect; nearly all actives have a fitted effect of over 50% in size
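Luminescence from BacTiter-Glo reports growth of TDP-43-expressing yeast after 24 hr at 30 deg C with compound. Cells were raffinose-pregrown to mid-log, then seeded in galactose medium at OD600=0.02.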
Mm-Cpn inhibitor: M. maripaludis TRiC chaperonin inhibition; purified Mm-Cpn ATPase, ADP Transcreener TR-FRET; Potency, µM (doses to about 76.9 µM), for the others: at the top dose activity, negative = inhibition, actives largely listed as inhibitors; actives 0.031% (n = 330,000); AID 504842; also: potency is read from the fitted curve at half-maximal effect; % is scaled to controls: 0 for no effect and ±100 for the full control effect; nearly all actives have a fitted effect of over 80% in size
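Inhibition of chaperonin ATP hydrolysis is measured as reduced ADP production, detected by competitive TR-FRET in which signal falls with ADP. Final enzyme 25 nM and ATP 10 uM, reacted 30 min at 37°C.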
CCT modulator: modulators of cytosolic chaperonin (CCT/TRiC) activity. actives 0.3% (n = 360,000). activity change, % (test concentration not listed), hits read low. purified chaperonin ATPase assay, HTRF ADP detection, 30 min; in the data active = activity change below about -30%; also: % is scaled to controls: 0 for no effect and ±100 for the full control effect
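Enzyme 40 or 20 nM (batch-dependent) in Tris pH 7.4/KCl/MgCl2/DTT; cpd 76 uM single point; ATP 10 uM; 30 min 37 °C; Transcreener ADP HTRF detection, 30 min RT; ratio 665/615.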
aSyn yeast inh: inhibitors of alpha-synuclein toxicity in yeast; Yeast expressing alpha-synuclein, growth rescue, BacTiter-Glo, 24 h; Potency, µM (doses to about 46.1 µM), for the others: top-dose growth rescue (activation), actives largely listed as activators; actives 0.14% (n = 370,000); AID 652106; also: potency is read from the fitted curve at half-maximal effect; % of control where 0% means no effect; nearly all actives have a fitted effect of over 65% in size
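Readout is rescue of growth in alpha-synuclein-expressing yeast, so inhibitors of toxicity appear as activators. Growth after 24 hr at 30 deg C in galactose medium is quantified by luminescence.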
FUS yeast rescue: FUS proteinopathy suppression in yeast | S. cerevisiae FUS-expressing, growth rescue, OD600, 24 h | Potency, µM (titrated, usually from 76.6 µM), hits mostly activators | actives 0.24% (n = 390,000);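 also: potency is read from the fitted curve at half-maximal effect; plate controls were DMSO vehicle for no effect and reference control for full effect; nearly all actives have a fitted effect of over 55% in size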
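Steps: raffinose overnight preculture; dilution to OD 0.005 in 2% galactose minimal medium; compound addition (concentration series); 24hr at 30C, 99% humidity; absorbance read at 600 nm.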
Abeta rescue: restores growth of yeast expressing A-beta42 peptide; yeast expressing A-beta42, growth rescue, OD600, 48 h; response scale: 0% DMSO, 100% iron-clioquinol control; Potency, µM (top dose mostly 46.1 µM), actives largely listed as activators; actives 0.063% (n = 410,000); AID 1347071; also: potency is read from the fitted curve at half-maximal effect; nearly all actives have a fitted effect of over 55% in size
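Yeast growth medium received pinned compounds, then yeast cells expressing toxic A-beta were added; plates incubated at 30 C for 48 hr. Growth read as absorbance at 600 nm, normalized to DMSO and equimolar FeCl3 plus clioquinol controls.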
An asterisk follows results filed as active; i = inactive; ? = inconclusive; . = not tested or not shown; [ ] = dose if it differs, or a comment. Unless noted, calls follow the shape of the dose curve; as a rule, active = well fitted curve in the direction sought with a large enough effect; inconclusive = small, poorly fitted or top-dose-only effect, or another doubt; inactive = no such curve, though single readings can be large; an effect the other way counts as inactive or inconclusive.

SMILES	TDP-43 yeast inh	Mm-Cpn inhibitor	CCT modulator	aSyn yeast inh	FUS yeast rescue	Abeta rescue
Cc1cc2c(cc1C)-c1nnnn1C(N1CCCC1)C(=O)N2 (configuration not stated)	24%	.	.	-7%	i	i
O=C(C1CCCN(S(=O)(=O)c2cccc3nonc23)C1)N1CCN(c2ccccc2Cl)CC1 (configuration not stated)	35µM*	-9%	2	25%	i	i
CCNC(=O)Nc1ccc2c(c1)C(=O)N(C)[C@H]1CC[C@H](CC(=O)N[C@H](C)c3ccccc3)O[C@@H]1CO2	.	.	.	.	i	.
Cc1c(C(=O)Nc2ccncc2)sc2nc(-c3ccc(F)cc3)cn12	18%	-24%	0	2%	i	i
O=C(CBr)c1ccc(Oc2ccc(C(=O)C[n+]3cccc(Br)c3)cc2)cc1	.	.	.	5%	.	.
O=C(O)c1cccc(-c2csc(C(O)c3ccc(F)cc3)n2)c1 (configuration not stated)	11%	.	0	1%	i	i
CC(C)(C)OC(=O)NC1CCN(c2nc(-c3ccc(Br)cc3)cs2)CC1	.	.	.	.	i	.
CC(=O)N1CCc2c(sc3c2c(=O)n(Cc2ccccc2)c(=O)n3Cc2ccccc2Cl)C1	16µM*	.	.	.	i	i
Cc1ccc(CSc2nnc(-c3ccc(NC(=O)CCc4ccccc4)cc3)n2C)cc1	.	.	.	9%	.	.
COc1ccccc1/C=N/OCC(=O)NCc1ccc2c(c1)OCO2	-5%	6%	-1	-1%	i	i
CCn1c(C(=O)N2CCC(C(=O)N3CCN(c4ccccn4)CC3)CC2)cc2sccc21	4%	-2%	-1	4%	i	i
S=C(NCc1ccco1)N1CCN(c2cccc(Cl)c2)CC1	23%	1%	-3	1%	i	13µM*
O=C1C=C(c2ccc(F)nc2)C[C@@H](c2ccc3c(c2)OCO3)C1	13µM*	-5%	-3	8%	i	i
CCNC(=O)c1cc2c(c(-c3cccc(-c4ccccc4F)c3)n1)[C@@H](CCO)N(C(=O)CC1CC1)C2	?	.	-3	15%	18µM*	i
CC(C)CNC(=O)c1cccc2c(-c3cccnc3)coc12	21%	.	2	0%	i	i
Cc1cc2ccccc2n1CCNC(=O)c1cccc(Br)c1	?	.	.	.	i	i
CCOc1ccc(N(CC)S(=O)(=O)c2cc(Br)cc3c2N(C(C)=O)C(C)C3)cc1 (configuration not stated)	21%	.	.	.	i	i
O=C(O)C1CCCCC1C(=O)Nc1ccc2c(c1)OCCO2 (configuration not stated)	-13%	1%	0	-10%	i	i
CC(C)CCNC(=O)/C=C/c1ccc(Br)cc1	22µM*	3%	0	-10%	.	i
CSc1ccc(C2Nc3ccccc3-c3cc(C)nn32)cc1 (configuration not stated)	18µM*	-2%	2	-1%	?	i
O=C(Nc1ccc2c(c1)OCCO2)c1ccccc1	-2%	0%	-1	-18%	i	i
O=c1oc(CCO)cc2ccc(C#Cc3ccsc3)cc12	18µM*	-4%	0	-2%	i	i
COc1cccc(NC(=O)COC(=O)/C=C/c2c(C)nn(-c3ccccc3)c2C)c1	20µM*	-2%	1	-17%	i	i
COc1cc(C=O)ccc1OCCOCCOc1c(C)cc(Cl)cc1Cl	22µM*	-4%	-3	23%	i	i[9.22 µM]
Clc1ccc(-c2csc(N/N=C/c3ccco3)n2)cc1	6.3µM*	2%	-1	-28%	i	i
CCOC(=O)c1ccc(OCC2c3cc(OC)c(OC)cc3CCN2C(=O)Cc2ccc(F)cc2)cc1 (configuration not stated)	20µM*	.	.	15%	13µM*	i
OC(c1ccccc1)(c1ccccc1)C1CCN(CCCNc2cccc(OC(F)(F)F)c2)CC1	.	.	.	.	i	.
COC(=O)c1cc(C(=O)c2ccc(Cl)cc2Cl)cn1C	11µM*	0%	-1	-5%	i	i
CCOc1ccc(N2C(=O)CC(N(C)Cc3ccccc3)C2=O)cc1 (configuration not stated)	18µM*	-13%	1	7%	i	i
Cc1cc(C)c(NC(=O)CSCc2c(C)noc2C)c(C)c1	12%	1%	-1	1%	.	i
